Results on 4 compounds are retold here after PubChem BioAssay (EPA / NIEHS).

Active and inactive are the calls of the source. Rule for the calls: active = hit-call score of the fitted dose curve at least 0.9, where 1 is the maximum; inactive = score below 0.9.

Experiment [1] can be described thus: ATG_CRE_CIS: Attagene CIS-FACTORIAL HepG2 Assay for human cAMP Responsive Element (CRE) binding protein 3 (AID 2282926). The settings on record: HepG2 CRE cis-reporter, Attagene multiplexed mRNA; actives raise or lower the signal. In outline:
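HepG2 cells transiently transfected with cis-element-driven multiple reporter transcription units; CRE reporter mRNA measured 24 h after dosing by RT-PCR, 6-FAM labelling, HpaI digestion and capillary electrophoresis. Bidirectional fit versus DMSO baseline.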

For experiment [2], the target named is CCAAT/enhancer-binding protein beta (Homo sapiens) (UniProt P17676). In words: ATG_C_EBP_CIS: Attagene CIS-FACTORIAL HepG2 Assay for human CCAAT/Enhancer Binding Protein (C/EBP) beta (AID 2282927). As to conditions: HepG2 Attagene cis-factorial transcription factor reporter; actives raise or lower the signal. In outline: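 Changes in reporter mRNA, rather than exogenous chimeric receptor activity, reflect native C/EBP signalling in transfected HepG2 cells dosed for 24 h; transcripts are detected by RT-PCR and capillary electrophoresis.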
Sequence of CCAAT/enhancer-binding protein beta (Homo sapiens) (P17676 whole entry, looked up): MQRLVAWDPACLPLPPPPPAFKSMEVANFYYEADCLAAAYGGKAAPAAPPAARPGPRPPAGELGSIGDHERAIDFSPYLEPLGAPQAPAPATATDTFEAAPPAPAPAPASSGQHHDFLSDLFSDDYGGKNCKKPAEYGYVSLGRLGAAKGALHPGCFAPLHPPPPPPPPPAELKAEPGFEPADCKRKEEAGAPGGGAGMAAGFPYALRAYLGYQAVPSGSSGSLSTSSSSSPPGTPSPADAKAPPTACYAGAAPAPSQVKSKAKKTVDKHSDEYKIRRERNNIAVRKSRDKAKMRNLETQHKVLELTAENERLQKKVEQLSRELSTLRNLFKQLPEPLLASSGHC

The nature of experiment [3]: ATG_CMV_CIS: Attagene CIS-FACTORIAL HepG2 Assay for human CMV (Internal Marker) (AID 2282928).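 Note: endpoint acts as a background internal control marker rather than a target.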 The settings on record: HepG2 CMV promoter reporter, transcription factor profiling; actives raise or lower the signal. In outline: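 Cell system: HepG2, transiently transfected multiple reporter units under cis promoters. Exposure: 24 h. Detection: RT-PCR, FAM labeling, HpaI digestion, capillary electrophoresis. Analysis: bidirectional, DMSO baseline.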

Experiment [4] in a line: ATG_AP_1_CIS: Attagene CIS-FACTORIAL HepG2 Assay for human Activator Protein 1 (AP-1) (AID 2282931). As to conditions: HepG2 Attagene cis-factorial AP-1 reporter mRNA; actives raise or lower the signal. In outline: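 Multiplexed HepG2 reporter assay, 24 h dosing. mRNA induction detected by RT-PCR plus capillary electrophoresis. Activity fitted in both directions against DMSO.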

A short description of experiment [5]: ATG_AP_2_CIS: Attagene CIS-FACTORIAL HepG2 Assay for human Activator Protein 2 (AP-2) (AID 2282932). As to conditions: HepG2 AP-2 cis-reporter, Attagene transcription factor profiling; actives raise or lower the signal. In outline:
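Step one: transient transfection of HepG2 with reporter transcription units. Step two: 24 h chemical exposure. Step three: RNA extraction, RT-PCR, labelled fragment analysis by capillary electrophoresis; DMSO serves as baseline.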

Experiment [6] is described as follows: ATG_BRE_CIS: Attagene CIS-FACTORIAL HepG2 Assay for human Bone Morphogenetic Protein (BMP) Response Element (BRE) (AID 2282933). The settings on record: HepG2 BMP response element reporter, Attagene transcription factor profiling; actives raise or lower the signal. In outline: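 Endogenous transcription factor activity read in transiently transfected HepG2 cells after 24 h chemical exposure. Bidirectional curve fitting against DMSO; readout is reporter transcript level by RT-PCR with capillary electrophoresis of labelled products.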

The target of experiment [7] is Transcription factor E2F1 (Homo sapiens) (UniProt Q01094). The experiment is described as follows: ATG_E2F_CIS: Attagene CIS-FACTORIAL HepG2 Assay for human E2F Transcription Factor 1 (AID 2282935). The settings on record: HepG2 Attagene cis-reporter, E2F reporter RNA transcripts; actives raise or lower the signal. In outline: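 Total RNA from 24 h-treated, reporter-transfected HepG2 cells undergoes DNase I treatment, oligo(dT) reverse transcription, PCR and 6-FAM primer extension before capillary electrophoresis.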
Sequence of Transcription factor E2F1 (Homo sapiens) (Q01094 whole entry, looked up): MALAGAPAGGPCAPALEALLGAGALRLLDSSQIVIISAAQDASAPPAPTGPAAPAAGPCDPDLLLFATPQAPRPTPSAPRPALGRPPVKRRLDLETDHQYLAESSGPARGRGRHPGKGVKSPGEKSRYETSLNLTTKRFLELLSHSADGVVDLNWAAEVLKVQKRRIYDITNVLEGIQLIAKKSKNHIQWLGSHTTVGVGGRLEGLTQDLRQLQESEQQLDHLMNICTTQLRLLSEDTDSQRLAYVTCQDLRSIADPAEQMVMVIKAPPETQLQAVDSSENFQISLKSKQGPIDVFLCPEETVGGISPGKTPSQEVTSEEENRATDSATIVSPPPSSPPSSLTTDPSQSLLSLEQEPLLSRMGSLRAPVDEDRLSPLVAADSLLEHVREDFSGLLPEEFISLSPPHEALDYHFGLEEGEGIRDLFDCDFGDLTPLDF

A short description of experiment [8]: ATG_E_Box_CIS: Attagene CIS-FACTORIAL HepG2 Assay for human Enhancer Box (E-box) (AID 2282936). As to conditions: HepG2 E-box cis-reporter transcription, actives raise or lower the signal. In outline: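 DMSO served as negative control and baseline for bidirectional fitting. Human hepatoma HepG2 cells, transiently transfected with cis-reporter constructs, were dosed 24 h; reporter mRNA read by RT-PCR and capillary electrophoresis.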

Experiment [9] is described as follows: ATG_M_61_CIS: Attagene CIS-FACTORIAL HepG2 Assay for M61 Transcription Factor (Internal Marker) (AID 2282937). The settings on record: HepG2 Attagene CIS-FACTORIAL M61 internal marker reporter; actives raise or lower the signal. In outline:
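Endogenous transcription factor activity in HepG2 is read through transiently transfected cis-element reporter units. After 24 h dosing, RNA undergoes reverse transcription, PCR and primer extension with 6-FAM before capillary electrophoresis; DMSO-referenced bidirectional fit.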

Experiment [10] is described as follows: ATG_EGR_CIS: Attagene CIS-FACTORIAL HepG2 Assay for human Early Growth Response 1 (EGR1) (AID 2282938). As to conditions: HepG2 Attagene CIS-FACTORIAL EGR reporter mRNA; actives raise or lower the signal. In outline:
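Activity is taken as induction or loss of reporter mRNA versus DMSO, fitted bidirectionally. Transcripts from cis-regulated reporter units in transiently transfected HepG2 were measured after 24 h by RT-PCR with capillary electrophoresis.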

Experiment [11] is described as follows: ATG_M_19_CIS: Attagene CIS-FACTORIAL HepG2 Assay for M19 Transcription Factor (Internal Marker) (AID 2282939). The settings on record: HepG2 Attagene CIS-FACTORIAL M19 internal marker reporter; actives raise or lower the signal. In outline: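 Internal marker readout, fitted in both directions against DMSO, from HepG2 cells carrying transfected cis-element reporter constructs; RT-PCR and capillary electrophoresis of reporter mRNA after 24 h exposure.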

Experiment [12] can be described thus: ATG_GATA_CIS: Attagene CIS-FACTORIAL HepG2 Assay for human GATA Binding Protein (AID 2282944). The settings on record: HepG2 GATA cis-element reporter, Attagene multiplex mRNA; actives raise or lower the signal. In outline:
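Reporter transcripts from a GATA cis-regulated unit, among multiplexed reporters in transfected HepG2 cells, were measured by RT-PCR with capillary electrophoresis after 24 h dosing. Induction or loss scored relative to DMSO.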

A short description of experiment [13]: ATG_GLI_CIS: Attagene CIS-FACTORIAL HepG2 Assay for human Zinc Finger Protein GLI1 (AID 2282945). The settings on record: HepG2, Attagene cis-factorial reporter mRNA, GLI element; actives raise or lower the signal. In outline:
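Bidirectional curve fits relative to DMSO, using reporter mRNA levels from RT-PCR plus capillary electrophoresis. Cells were HepG2 transiently carrying cis-regulated reporter constructs, harvested 24 h after dosing.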

Experiment [14] in a line: ATG_ISRE_CIS: Attagene CIS-FACTORIAL HepG2 Assay for human Interferon Regulatory Factor 1 (IRF1) binding to an Interferon-Stimulated Response Element (ISRE) (AID 2282948). As to conditions: HepG2 ISRE cis-reporter (Attagene), mRNA transcription readout; actives raise or lower the signal. In outline: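 Quantitation relies on labelled RT-PCR fragments separated by capillary electrophoresis. Human HepG2 cells bearing cis-promoter reporter constructs were treated 24 h; DMSO served as baseline for bidirectional fitting.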

Experiment [15] is described as follows: ATG_M_32_CIS: Attagene CIS-FACTORIAL HepG2 Assay for M32 Transcription Factor (Internal Marker) (AID 2282949).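 Note: background control marker of the multiplexed CIS panel rather than a real target.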 The settings on record: HepG2 Attagene cis-factorial M32 reporter, mRNA; actives raise or lower the signal. In outline: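 Following 24 h chemical exposure of HepG2 cells transiently expressing cis-promoter reporter constructs, reporter transcript levels were determined by RT-PCR with fluorescent labelling and capillary electrophoresis, then fitted bidirectionally against DMSO.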

A short description of experiment [16]: ATG_MRE_CIS: Attagene CIS-FACTORIAL HepG2 Assay for human Metal Responsive Element (MRE) (AID 2282954). The settings on record: HepG2 MRE cis-reporter transcription, Attagene multiplex; actives raise or lower the signal. In outline:
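After a 24 h chemical exposure, transiently transfected HepG2 cells yield RNA whose reporter sequences are amplified, FAM-labelled and sized by capillary electrophoresis. Curves are fitted bidirectionally relative to DMSO.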

Experiment [17] deals with Paired box protein Pax-6 (Homo sapiens) (UniProt P26367). In words: ATG_Pax6_CIS: Attagene CIS-FACTORIAL HepG2 Assay for human Paired Box 6 (PAX6) (AID 2282956). The settings on record: HepG2 CIS-FACTORIAL PAX6 reporter transcription, RNA readout; actives raise or lower the signal. In outline: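 After twenty-four hours of chemical exposure, transfected HepG2 cells are harvested for RNA. Cis-promoter reporter transcripts are amplified, fluorescently labelled and sized by capillary electrophoresis, with gain and loss of signal scored against DMSO.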
Sequence of Paired box protein Pax-6 (Homo sapiens) (P26367 whole entry, looked up): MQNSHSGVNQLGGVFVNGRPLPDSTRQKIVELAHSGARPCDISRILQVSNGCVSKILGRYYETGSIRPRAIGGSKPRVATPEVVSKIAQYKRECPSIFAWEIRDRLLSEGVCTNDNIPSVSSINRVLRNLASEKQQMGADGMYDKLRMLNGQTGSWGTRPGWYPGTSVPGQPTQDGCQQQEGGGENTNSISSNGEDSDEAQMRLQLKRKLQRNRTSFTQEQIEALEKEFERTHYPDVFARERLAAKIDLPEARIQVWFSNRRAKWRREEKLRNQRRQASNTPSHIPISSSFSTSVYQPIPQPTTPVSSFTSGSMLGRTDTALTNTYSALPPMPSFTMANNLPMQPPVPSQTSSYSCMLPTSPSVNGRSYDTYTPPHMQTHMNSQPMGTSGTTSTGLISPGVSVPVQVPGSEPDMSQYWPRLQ

A short description of experiment [18]: ATG_PXRE_CIS: Attagene CIS-FACTORIAL HepG2 Assay for human Pregnane X Receptor Element (PXRE) (AID 2282957). As to conditions: HepG2 Attagene CIS-FACTORIAL PXRE reporter, mRNA; actives raise or lower the signal. In outline: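 HepG2 cells transiently transfected with cis-element-driven multiplexed reporter units; after 24 h chemical exposure, reporter mRNA measured by RT-PCR, 6-FAM labelling, HpaI digestion and capillary electrophoresis. Bidirectional fitting relative to DMSO.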

Experiment [19] concerns the target Transcription factor Sp1 (Homo sapiens) (UniProt P08047). In words: ATG_Sp1_CIS: Attagene CIS-FACTORIAL HepG2 Assay for human Specificity Protein 1 (Sp1) (AID 2282961). The settings on record: HepG2 Sp1 cis-reporter transcription, actives raise or lower the signal. In outline: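 Cells: HepG2, transiently transfected with cis-regulated multiplexed reporters. Exposure: 24 h. Detection: reporter transcripts amplified, fluorescently labeled, restriction-digested and sized by capillary electrophoresis. Analysis: bidirectional fit relative to DMSO.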

Experiment [20] deals with Signal transducer and activator of transcription 3 (Homo sapiens) (UniProt P40763). In words: ATG_STAT3_CIS: Attagene CIS-FACTORIAL HepG2 Assay for human Signal Transducer and Activator of Transcription 3 (STAT3) (AID 2282963). The settings on record: HepG2, Attagene cis-factorial STAT3 reporter transcription; actives raise or lower the signal. In outline:
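After a 24 h compound incubation, total RNA from MRTU-transfected HepG2 cells was converted to cDNA and reporter sequences PCR-amplified, labelled and profiled by capillary electrophoresis. Gain and loss of signal were referenced to DMSO.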

Sequence of Signal transducer and activator of transcription 3 (Homo sapiens) (P40763 whole entry, looked up): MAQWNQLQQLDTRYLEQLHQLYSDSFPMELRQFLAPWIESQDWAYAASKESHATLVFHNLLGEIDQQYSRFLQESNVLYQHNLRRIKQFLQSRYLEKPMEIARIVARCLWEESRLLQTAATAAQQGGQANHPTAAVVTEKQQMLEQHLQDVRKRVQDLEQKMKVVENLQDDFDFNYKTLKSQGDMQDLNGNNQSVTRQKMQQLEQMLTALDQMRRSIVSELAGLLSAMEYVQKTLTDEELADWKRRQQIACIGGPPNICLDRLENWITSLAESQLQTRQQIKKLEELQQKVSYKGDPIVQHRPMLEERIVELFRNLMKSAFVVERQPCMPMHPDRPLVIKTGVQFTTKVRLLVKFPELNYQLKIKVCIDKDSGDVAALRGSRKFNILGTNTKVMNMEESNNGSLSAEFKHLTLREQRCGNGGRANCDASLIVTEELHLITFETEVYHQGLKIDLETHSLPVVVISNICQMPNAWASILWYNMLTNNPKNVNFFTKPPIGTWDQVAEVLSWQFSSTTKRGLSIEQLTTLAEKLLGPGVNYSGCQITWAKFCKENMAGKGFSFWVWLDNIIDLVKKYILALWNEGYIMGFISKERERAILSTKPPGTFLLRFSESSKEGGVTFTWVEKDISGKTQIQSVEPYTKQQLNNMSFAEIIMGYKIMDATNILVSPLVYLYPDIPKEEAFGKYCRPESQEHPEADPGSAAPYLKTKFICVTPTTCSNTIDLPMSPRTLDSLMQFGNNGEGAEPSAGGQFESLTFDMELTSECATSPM
Sequence of Transcription factor Sp1 (Homo sapiens) (P08047 whole entry, looked up): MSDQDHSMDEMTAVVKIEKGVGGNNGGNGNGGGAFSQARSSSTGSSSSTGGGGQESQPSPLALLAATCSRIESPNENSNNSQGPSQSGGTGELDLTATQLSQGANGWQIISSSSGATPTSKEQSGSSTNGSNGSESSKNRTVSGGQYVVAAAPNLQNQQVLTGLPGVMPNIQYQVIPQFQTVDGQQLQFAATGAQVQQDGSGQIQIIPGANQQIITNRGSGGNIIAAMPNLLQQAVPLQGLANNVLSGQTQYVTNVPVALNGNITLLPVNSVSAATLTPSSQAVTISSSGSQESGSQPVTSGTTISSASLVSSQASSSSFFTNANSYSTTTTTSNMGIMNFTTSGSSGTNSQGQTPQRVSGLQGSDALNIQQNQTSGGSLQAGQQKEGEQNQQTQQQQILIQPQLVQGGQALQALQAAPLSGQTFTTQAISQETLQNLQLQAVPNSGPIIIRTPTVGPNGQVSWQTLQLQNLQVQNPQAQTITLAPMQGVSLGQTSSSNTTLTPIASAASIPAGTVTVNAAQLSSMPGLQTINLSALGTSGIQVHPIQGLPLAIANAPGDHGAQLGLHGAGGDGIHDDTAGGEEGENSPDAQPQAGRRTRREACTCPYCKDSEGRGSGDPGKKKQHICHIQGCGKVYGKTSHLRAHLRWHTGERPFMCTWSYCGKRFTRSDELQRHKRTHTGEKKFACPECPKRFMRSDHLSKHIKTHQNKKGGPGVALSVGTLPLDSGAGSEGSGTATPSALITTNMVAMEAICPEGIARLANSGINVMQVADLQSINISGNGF

For orientation: AC50 means the concentration giving half of the maximal activity seen. `CC(C)n1c(/C=C/[C@@H](O)C[C@@H](O)CC(=O)O)c(-c2ccc(F)cc2)c2ccccc21`: the compound was classed as inactive in experiment [1], in [2], in experiment [3], in [4], in experiment [5] and in [6]. The result in [7], in experiment [8], in experiment [9], in experiment [10], in experiment [11] and in experiment [12] was inactive. Also, the call in experiment [13], in experiment [14], in experiment [15], in [16], in [17] and in experiment [19] was inactive. In addition, the result in [20] was inactive. In addition, the AC50 in experiment [18] was 3.98 µM (active).

With `CCCCCCCCCCCCCCCCCC[N+](C)(C)C`, the AC50 was 44.4 µM (active) in [1]; 41.1 µM (active) in experiment [2]; 38.6 µM (active) in [5]; 6.9 µM (active) in [8]; 38.7 µM (active) in experiment [12]; 43.6 µM (active) in [13]. The AC50 in experiment [15] was 39.2 µM (active); in [16], 40.1 µM (active); in experiment [17], 5.86 µM (active); in [20], 44 µM (active). For the same compound, the outcome in [3], in experiment [4], in experiment [6], in [7], in [9] and in [10] was inactive. For the same compound, the compound was classed as inactive in experiment [11], in experiment [14], in experiment [18] and in experiment [19].

For `CC/C=C\CC1=C(C)CCC1=O`, the result in experiment [1], in experiment [2], in [3], in experiment [4], in experiment [5] and in [6] was inactive. Besides, the call in [7], in experiment [8], in [9], in [10], in experiment [11] and in experiment [12] was inactive. In addition, the outcome in experiment [13], in [14], in [15], in experiment [16], in experiment [17] and in [19] was inactive. Further, in [20], the compound was classed as inactive. Also, the AC50 in [18] is 6.38 µM (active).

On to `Oc1ccc(Oc2ccccc2)cc1`, for which the compound was called inactive in [1], in experiment [2], in experiment [4], in [5], in [6] and in experiment [7]. For the same compound, the outcome in [8], in experiment [9], in experiment [10], in [11], in experiment [12] and in experiment [13] was inactive. Besides, the compound was classed as inactive in [14], in experiment [15], in [17], in experiment [19] and in experiment [20]. The AC50 was 44.9 µM (active) in experiment [3], 79 µM (active) in experiment [16] and 26.4 µM (active) in experiment [18].
